The results in this text go back to PubChem BioAssay (EPA / NIEHS).

The nature of assay [1]: APR_HepG2_P-H2AX_72hr: Apredica 72-hour HepG2 Assay for H2AX Phosphorylation (AID 2282916).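 Note: phospho-histone H2A.x immunostain intensity per cell marking DNA damage.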 The note with it: imaging, actives raise or lower the signal. Put shortly: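 Following 72 hr treatment with 0.39–200 uM compound, HepG2 cells were formaldehyde-fixed, permeabilized and stained for phospho-H2A.x; signal was measured by high-content imaging and fitted bidirectionally against DMSO controls.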

The nature of assay [2]: APR_HepG2_MitoMembPot_72hr: Apredica 72-hour HepG2 Assay for Mitochondrial Membrane Potential (AID 2282917). The note with it: imaging, actives raise or lower the signal. Summed up: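 HepG2 cells dosed 72 hr with compound at 0.39–200 uM in duplicate, 0.5% v/v DMSO final. Mitochondria stained with 250 nM MitoTracker Red CMXRos for 30 min before formaldehyde fixation, imaged by high-content fluorescence; bidirectional fit versus DMSO.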

The nature of assay [3]: APR_HepG2_MitoticArrest_72hr: Apredica 72-hour HepG2 Assay for Mitotic Arrest (AID 2282918). To be noted: high-content imaging, actives raise or lower the signal. Summed up: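 HepG2, 72 hr exposure, 0.39–200 uM in duplicate, 0.5% v/v DMSO final. Formaldehyde-fixed, Triton-permeabilized, anti-phospho-histone H3/FITC plus Hoechst. ArrayScan imaging at 20x; curves fit bidirectionally against DMSO baseline.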

The nature of assay [4]: APR_HepG2_MicrotubuleCSK_72hr: Apredica 72-hour HepG2 Assay for Microtubule CSK Stabilty (AID 2282919). The note with it: HepG2 microtubule cytoskeleton, high-content imaging, actives raise or lower the signal. Summed up:
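HepG2 cells were exposed 72 hr to compound at 0.39–200 uM in duplicate (0.5% DMSO final), then fixed and permeabilized. Alpha-tubulin immunofluorescence was imaged by high-content microscopy, with bidirectional fitting against DMSO and taxol as positive control.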

A short description of assay [5]: APR_HepG2_P-H2AX_24hr: Apredica 24-hour HepG2 Assay for H2AX Phosphorylation (AID 2282920). The note with it: high-content imaging, actives raise or lower the signal. Put shortly:
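HCS fluorescence imaging of phospho-H2A.x immunostain (with Hoechst 33342 nuclear counterstain) in HepG2 after 24 hr compound exposure; 10 concentrations, 0.39–200 uM, duplicate wells, 0.5% v/v DMSO. Gain or loss of signal fitted relative to DMSO baseline.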

Assay [6] is described as follows: APR_HepG2_StressKinase_72hr: Apredica 72-hour HepG2 Assay for Stress Kinase (AID 2282921). The note with it: HepG2 stress kinase (phospho-c-Jun) imaging, actives raise or lower the signal. Put shortly: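 Fluorescence intensity of Cy3-tagged anti-phospho-c-Jun antibody, quantified per cell from Hoechst-defined nuclei across six images per well, served as the read-out following 72 h exposure (0.39–200 uM, 0.5% v/v DMSO).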

Assay [7] is described as follows: APR_HepG2_StressKinase_24hr: Apredica 24-hour HepG2 Assay for Stress Kinase (AID 2282922). To be noted: HepG2 stress kinase (phospho-c-Jun) imaging, actives raise or lower the signal. Summed up:
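HepG2 cells exposed 24 h to 0.39–200 uM compound in duplicate (0.5% v/v DMSO final). Cells fixed in 3.7% formaldehyde, permeabilized and immunostained for phospho-c-Jun; read by high-content fluorescence imaging, fitted bidirectionally against DMSO.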

A short description of assay [8]: APR_HepG2_p53Act_72hr: Apredica 72-hour HepG2 Assay for p53 Activation (AID 2282923).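 Note: average cellular p53 protein immunofluorescence intensity in HepG2 cells.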 To be noted: high-content imaging, actives raise or lower the signal. Put shortly: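 HepG2 monolayers receive test compounds in duplicate at ten concentrations (0.39 through 200 uM) for 72 hr. They are then formaldehyde-fixed, antibody-labelled for p53, Hoechst-stained and imaged, with activity fitted bidirectionally versus DMSO.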

A short description of assay [9]: APR_HepG2_MitoMass_72hr: Apredica 72-hour HepG2 Assay for Mitochondrial Mass (AID 2282924).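 Note: MitoTracker Red CMXRos stain intensity per cell imaged as mitochondrial mass.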 To be noted: high-content imaging, actives raise or lower the signal. Summed up:
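HepG2 cells dosed 72 hr at 0.39–200 uM (0.5% DMSO), in duplicate. MitoTracker Red CMXRos 250 nM loaded 30 min before formaldehyde fixation; high-content fluorescence imaging, bidirectional fit versus DMSO.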

The nature of assay [10]: APR_HepG2_NuclearSize_72hr: Apredica 72-hour HepG2 Assay for Nuclear Size (AID 2282925). To be noted: high-content imaging, actives raise or lower the signal. Put shortly:
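HepG2 cells dosed 72 h at 0.39–200 uM (10 concentrations, duplicate) in 0.5% v/v DMSO final. Fixed, Hoechst 33342-stained nuclei imaged; nuclear diameter measured by automated image analysis. Bidirectional fit versus DMSO.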

Activity calls are given as the source filed them. Rule for the calls: active = hit-call score of the fitted dose curve at least 0.9, where 1 is the maximum; inactive = score below 0.9.

Regarding `CC(c1ccc(O)cc1)(c1ccc(O)cc1)c1ccc(O)cc1`, the AC50 in assay [1] is 95.4 µM (active); in assay [3], 105 µM (active); in assay [5], 111 µM (active); in assay [8] it was 110 µM (active); in assay [9] it was 170 µM (active); in assay [10] it was 105 µM (active). Besides, the outcome in assay [2], in [4], in assay [6] and in [7] was inactive.
For `ClC1=C(Cl)[C@]2(Cl)[C@@H]3[C@@H]4C[C@@H]([C@H]5O[C@@H]45)[C@@H]3[C@@]1(Cl)C2(Cl)Cl`, the AC50 in assay [1] is 41 µM (active); in assay [3], 32.6 µM (active). Moreover, the molecule was classed as inactive in assay [2], in assay [4], in [5], in assay [6], in assay [8] and in [9]. Also, the molecule was called inactive in assay [10].
As to `Cc1cccc([N+](=O)[O-])c1`, the result in assay [1], in [2], in assay [3], in [4], in [5] and in [6] was inactive. Further, the outcome in [8], in assay [9] and in assay [10] was inactive.
Consider `O=S(=O)(O)C(F)(F)C(F)(F)C(F)(F)C(F)(F)C(F)(F)C(F)(F)F`, for which the call in assay [1], in assay [2], in [3], in [4], in [5] and in [6] was inactive. Further, the outcome in assay [7], in [8], in assay [9] and in assay [10] was inactive.
Take `CCCCCCCCOC(=O)c1ccccc1C(=O)OCCCCCCCC`: the call in [1], in assay [2], in [3], in [4], in assay [5] and in assay [6] was inactive. For the same molecule, the molecule was classed as inactive in assay [7], in [8], in [9] and in assay [10].
Consider `CC#Cc1cc(C)nc(Nc2ccccc2)n1`, for which the call in assay [1], in [2], in assay [3], in [4], in assay [5] and in [6] was inactive. The call in assay [7], in assay [9] and in [10] was inactive. Further, the AC50 in assay [8] was 103 µM (active).
As to `CCCCCCCCCc1ccc(O)cc1`, the call in assay [1], in assay [2], in assay [3], in assay [4], in assay [5] and in assay [6] was inactive. Also, the result in [7], in assay [8], in assay [9] and in assay [10] was inactive.
`C[C@]12CCC(=O)C=C1CC[C@@H]1[C@@H]2CC[C@]2(C)C(=O)CC[C@@H]12`: the molecule was called inactive in [1], in assay [2], in assay [3], in assay [4], in assay [5] and in assay [6]. Also, the call in assay [8], in assay [9] and in assay [10] was inactive.
Regarding `CCOP(=S)(OCC)SCSC(C)(C)C`, the call in assay [1], in [2], in assay [3], in [4], in assay [5] and in assay [6] was inactive. Besides, the outcome in assay [7], in assay [8], in assay [9] and in assay [10] was inactive.
Consider `CCC(C)c1cc([N+](=O)[O-])cc([N+](=O)[O-])c1O` (centres undefined), for which the concentration at half-maximal activity (AC50) in assay [1] was 69.7 µM (active); in assay [2] it was 111 µM (active); in assay [5] it was 67.4 µM (active); in assay [9], 72.3 µM (active). In addition, the molecule was classed as inactive in [3], in [4], in assay [6], in assay [7], in assay [8] and in assay [10].
Take `CCOC(=O)C(O)(c1ccc(Cl)cc1)c1ccc(Cl)cc1`: the AC50 was 48.1 µM (active) in [1]; 48.5 µM (active) in [3]; 77.5 µM (active) in [5]; 49.4 µM (active) in assay [8]; 105 µM (active) in [10]. Also, the molecule was classed as inactive in assay [2], in assay [4], in assay [6], in [7] and in [9].
With `NS(=O)(=O)C(F)(F)C(F)(F)C(F)(F)C(F)(F)C(F)(F)C(F)(F)C(F)(F)C(F)(F)F`, the AC50 in [1] was 99.3 µM (active); in assay [2] it was 102 µM (active); in assay [3], 77.9 µM (active); in assay [5], 100 µM (active); in assay [8], 61.7 µM (active). Besides, the call in assay [4], in [6], in [7], in [9] and in assay [10] was inactive.
Consider `Clc1ccc(Cl)cc1`, for which the call in assay [1], in assay [2], in [3], in [4], in assay [5] and in assay [6] was inactive. The molecule was classed as inactive in [7], in assay [8], in [9] and in assay [10].
On to `CC(C)(c1ccccc1)c1ccc(O)cc1`, for which the concentration at half-maximal activity (AC50) in [1] was 97 µM (active). The molecule was classed as inactive in assay [2], in assay [3], in assay [4], in assay [5], in assay [6] and in assay [8]. In addition, the outcome in [9] and in [10] was inactive.
Consider `O=C(O)C(F)(F)C(F)(F)C(F)(F)C(F)(F)C(F)(F)C(F)(F)C(F)(F)C(F)(F)F`, for which the result in assay [1], in assay [2], in [4], in [5], in assay [6] and in assay [9] was inactive. Moreover, the call in [10] was inactive. Besides, the figures for the half-maximal activity concentration (AC50) in assay [3] and in assay [8] were 111 µM (active) and 106 µM (active), respectively.
For `O=NN(c1ccccc1)c1ccccc1`, the call in assay [1], in assay [3], in assay [4], in [5], in assay [6] and in [8] was inactive. Also, the call in [9] and in [10] was inactive. Further, in assay [2], the AC50 was 0.0668 µM (active).

In general, AC50 refers to the midpoint of the concentration-response curve, whichever way the signal moves.
